Screens deposited in PubChem by National Center for Advancing Translational Sciences (NCATS).
Sampled rows, rich in hits. Any-hit rate of the full collection: about 1%.
gsp antag: antagonists of gsp mutant (McCune-Albright syndrome); gsp-mutant cells, cAMP HTRF, 30 min; Potency, µM (series often up to 76.9 µM), hits mostly inhibitors; 0.4% of 340,000 active; AID 624288; calls by dose curve; cell line not stated here;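 further: intracellular cAMP measured with PDE inhibitor Ro 20-1724 present during compound exposure; nearly all actives have a fitted effect of over 65% in size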
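HTRF cAMP measurement after 30 min RT detection following 30 min, 37C compound treatment alongside […] (added as 300 uM solution) in G418-selected cells seeded at 2000/well and grown 16–24 h.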
TSHR antag: blocks TSH signaling through the human TSH receptor | P16473 | 0.2% of 330,000 active | activity change, negative = inhibition, % at 11.5 µM | AID 504810 | TSHR-expressing cells, TSH-stimulated cAMP HTRF, 2 h; hits give low values;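 active means activity change below a set negative limit, meaning inhibition stronger than a set level, cut at about -70% in these data; inconclusive means activity change between two set negative limits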
Target sequence (P16473 whole entry, looked up): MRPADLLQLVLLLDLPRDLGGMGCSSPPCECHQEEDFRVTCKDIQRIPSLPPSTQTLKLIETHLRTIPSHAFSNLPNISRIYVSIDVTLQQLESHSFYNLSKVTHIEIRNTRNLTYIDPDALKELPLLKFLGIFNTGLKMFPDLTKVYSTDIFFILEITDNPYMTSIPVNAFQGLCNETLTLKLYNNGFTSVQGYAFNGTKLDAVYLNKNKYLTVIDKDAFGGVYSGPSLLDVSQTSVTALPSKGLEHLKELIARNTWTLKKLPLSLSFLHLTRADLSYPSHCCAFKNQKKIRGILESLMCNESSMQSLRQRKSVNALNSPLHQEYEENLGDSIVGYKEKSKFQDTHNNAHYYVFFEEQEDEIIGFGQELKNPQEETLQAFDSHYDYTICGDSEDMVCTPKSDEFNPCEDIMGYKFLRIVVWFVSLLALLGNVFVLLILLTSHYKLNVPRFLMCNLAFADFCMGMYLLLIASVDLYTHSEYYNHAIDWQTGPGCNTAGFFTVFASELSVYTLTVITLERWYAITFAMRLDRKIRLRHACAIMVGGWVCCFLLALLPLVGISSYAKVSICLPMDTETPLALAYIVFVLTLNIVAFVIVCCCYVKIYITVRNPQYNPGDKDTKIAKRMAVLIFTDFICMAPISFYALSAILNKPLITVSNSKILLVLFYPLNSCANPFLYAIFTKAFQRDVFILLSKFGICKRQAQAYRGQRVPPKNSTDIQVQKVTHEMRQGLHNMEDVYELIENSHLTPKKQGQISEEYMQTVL
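Cell-based HTRF cAMP assay; TSHR cells + compound, TSH EC80 (4nM final), 2 h, 37 deg C. Lysis with anti-cAMP cryptate and cAMP-d2, 30 min RT, read 665/620 nm.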
gsp ag: agonists of gsp mutant (McCune-Albright syndrome); gsp mutant cells, cAMP HTRF, 30 min; Potency, µM (doses to about 76.9 µM), usual class: activators; 0.13% of 340,000 active; active means well fitted activation curve with a large enough effect; inconclusive means small, poorly fitted or top-dose-only effect, or another doubt; inactive means no such curve, though single readings can be large or run the other way; cell line not stated here;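 further: phosphodiesterase inhibitor Ro 20-1724 added with compounds to block cAMP breakdown; nearly all actives have a fitted effect of over 60% in size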
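Cells stably selected in G418 were plated at 2000/well, grown 16-24 hr, then given compounds in DMSO with the PDE inhibitor […] (300 uM solution added) for 30 min at 37C; cAMP was read by HTRF.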
RXFP1 agonist: RXFP1 (human) receptor agonism; HEK293T-RXFP1 cAMP TR-FRET, 30 min; response scale: percent of porcine relaxin response, buffer zero; Potency, µM (top dose mostly 57.5 µM), most hits filed as activators; Q9HBX9; 0.3% of 370,000 active; active means well fitted activation curve with a large enough effect; inconclusive means small, poorly fitted or top-dose-only effect; further: nearly all actives have a fitted effect of over 60% in size
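cAMP rise read by TR-FRET after 30 min, 37C compound exposure (up to 58 uM) in RXFP1-transfected HEK293 cells with Ro 20174 present. EC50 from Hill-equation fits, with 29 nM porcine relaxin as 100% and buffer as basal.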
RXFP1 antag: antagonists of human relaxin receptor RXFP1; HEK293-RXFP1, relaxin-stimulated cAMP HTRF, 30 min; hits give low values; AID 1259400; Q9HBX9; activity change, negative = inhibition, % at 57.5 µM; 0.59% of 350,000 active;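 active means activity change of -60% or lower, but not beyond a set lower limit; inconclusive means change between -60% and -40%, or beyond the set limit; inactive means change above -40%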
Large screens that a line does not name were inactive.

COc1ccc(-c2nnc(SCC(=O)NC3CCCC3)nc2-c2ccc(OC)c(OC)c2)cc1OC	RXFP1 antag -70 (no result: gsp antag, TSHR antag, gsp ag)
COc1ccc(-c2nc(-c3ccccc3)c(-c3ccc(O)cc3)[nH]2)cc1	RXFP1 antag -104 (no result: gsp antag, TSHR antag, gsp ag)
N=C(N)c1ccc(OCCCOc2ccc(C(=N)N)cc2)cc1	none (no result: gsp antag, TSHR antag, gsp ag, RXFP1 agonist)
Cn1c(=O)c2sccc2n2c(CCCC(=O)NCc3ccc4c(c3)OCO4)nnc12	gsp ag 35µM, RXFP1 agonist inconclusive
CCN1CCN(c2ccc(S(=O)(=O)N3CCOCC3)cc2NC(=O)c2cccc([N+](=O)[O-])c2)CC1	gsp ag 25µM (no result: RXFP1 agonist)
CN1C(=O)/C(=C/c2ccccc2F)Sc2ccc(C(=O)N3CCCC3)cc21	gsp antag 28µM
Brc1ccc(-c2ccc(/C=N/Nc3nc(N4CCOCC4)nc(N4CCOCC4)n3)o2)cc1	gsp antag 20µM
CCc1nonc1NC(=O)c1oc2cc(C)c(C)cc2c1C	none
N#CCCn1nc(-c2ccccc2)cc1Nc1ccccc1NC(=O)C(F)(F)F	none (no result: RXFP1 antag)
COc1ccc(NC(=O)C/C(C)=N/NC(=O)c2ccco2)c([N+](=O)[O-])c1	gsp ag inconclusive, RXFP1 antag -66
Cn1c(=O)c2sccc2n2c(CCCC(=O)NCc3cccnc3)nnc12	gsp ag inconclusive, RXFP1 agonist 13µM
CC1CCCC(N2CCN(S(=O)(=O)c3ccccc3)CC2)C1 (stereo not drawn)	TSHR antag -108
CCOc1ccccc1NC(=O)c1c(NC(=O)c2ccccc2C)sc2c1CCC(C)C2 (stereo not drawn)	none (no result: gsp antag, TSHR antag, gsp ag)
COc1ccc(S(=O)(=O)c2c(Nc3ccc(C)cc3)sc(C(=O)c3ccc4c(c3)OCO4)c2N)cc1	none (no result: gsp antag, TSHR antag, gsp ag)
Cc1[nH]n(-c2ncc(-c3ccc(Cl)cc3)s2)c(=O)c1C(c1ccc(Cl)cc1)C(C#N)C#N (stereo not drawn)	RXFP1 antag -88
CC(=O)c1c(C)[nH]c(C(=O)OCC(=O)Nc2cc(Cl)ccc2[N+](=O)[O-])c1C	gsp antag 35µM, TSHR antag -77, gsp ag inconclusive
CCSC1=NSC2=NC(=O)/C(=C\c3coc4ccccc4c3=O)C(=N)N12	gsp antag inconclusive, TSHR antag -91
O=C(Nc1ccc(Cl)cn1)C1C(c2ccccc2)C1(Cl)Cl (stereo not drawn)	RXFP1 antag -98
Cc1nc2ncnn2c(N2CCN(C(c3ccccc3)c3ccccc3)CC2)c1C	RXFP1 antag -116 (no result: TSHR antag)
O=C(CCCl)NCCc1ccccc1	none (no result: gsp antag, TSHR antag, gsp ag, RXFP1 agonist)
O=C(c1cccc(Oc2ccc([N+](=O)[O-])cc2Cl)c1)N1CCCCC1	none
Cc1cc(C)cc(NC(=O)COC(=O)c2n[nH]c3ccccc23)c1	gsp antag 10µM
COc1ccc(/C=N\NC(=O)c2ccccc2Cl)cc1COc1c(F)c(F)c(F)c(F)c1F	none
CCn1c2ccccc2c2cc(/C=N/NC(=O)c3ccc(O)cc3)ccc21	gsp antag 28µM
O=C(Nc1ccccc1)c1cccc2c(=O)c3c([nH]c12)CCCC3	none (no result: gsp antag, TSHR antag, gsp ag)
Cc1ccc(CCNC(=O)CCc2cn(Cc3ccccc3C)c3ccccc23)cc1	none (no result: gsp antag, TSHR antag, gsp ag)
CC(=O)c1c(C)[nH]c(C(=O)OCC(=O)Nc2ccc(C)cc2[N+](=O)[O-])c1C	gsp antag inconclusive
CC(C)(C)NC(=O)C(=O)NNC(=O)c1cccc(Br)c1	TSHR antag -79 (no result: gsp antag)
CC(C)CN(C(=O)CSc1nncn1-c1ccccc1)c1c(N)n(CC(C)C)c(=O)[nH]c1=O	RXFP1 antag -60
O=C(O)c1c(-c2ccccc2)c2oc3ccccc3c2[nH]c1=O	gsp ag 40µM
COc1ccc(CCC(=O)NCc2ccccc2OC)cc1	gsp antag 3.2µM, gsp ag inconclusive
COc1cccc(CN2CCCN(S(=O)(=O)c3ccc(Br)cc3)CC2)c1	gsp antag 40µM
CCc1cccc(CC)c1NC(=O)Cn1nnc2sc3c(c2c1=O)CCCC3	none (no result: gsp antag, TSHR antag, gsp ag)
CCc1ccc2oc(-c3ccc(OC)cc3)cc(=Nc3cccc(C(=O)O)c3)c2c1	none (no result: gsp antag)
CCOC(=O)c1cc(OC(=O)c2ccccc2C)n(-c2ccccc2)n1	none (no result: gsp antag, TSHR antag, gsp ag, RXFP1 antag)
Cc1cc(NC(=S)N(Cc2cccc(Br)c2)CC2CCC(C(=O)O)CC2)ccc1Cl (stereo not drawn)	gsp antag 28µM
O=C(CCCN1C(=O)/C(=C\c2cccs2)SC1=S)Nc1ccccc1O	none (no result: gsp antag, TSHR antag, RXFP1 agonist)
Cc1cccc(OCCSc2nc3ccc(NC(=O)COc4ccccc4)cc3s2)c1	none (no result: gsp antag, TSHR antag, gsp ag, RXFP1 antag)
Cc1cc2c(c(=O)n1-c1ccccc1)C1O[C@](c3ccsc3)(Cc3ccccc31)O2	none (no result: gsp antag, TSHR antag, gsp ag, RXFP1 antag)
Cc1ccc(C)c(Cn2c(=O)n(CCCC(=O)NCCc3ccc(Cl)cc3)c(=O)c3ccccc32)c1	none (no result: gsp antag, TSHR antag, gsp ag, RXFP1 antag)
COc1ccc(OC)c(NC(=O)c2cc3oc4ccccc4c3cc2O)c1	gsp antag inconclusive, gsp ag 32µM
N#Cc1c(-c2ccccc2)nc(SCC(=O)NC2CCCCC2)[nH]c1=O	gsp ag inconclusive, RXFP1 agonist 22µM
Cc1nc(SC(C)C(=O)Nc2ccccc2Cl)cc(-c2ccccc2)n1 (stereo not drawn)	RXFP1 antag -72 (no result: gsp antag, TSHR antag, gsp ag)
COc1nc(Cl)cn(-c2ccc(C)cc2)c1=O	none
Cc1ccc(S(=O)(=O)NCCC(=O)N2CCN(S(=O)(=O)c3cccc(F)c3)CC2)cc1C	RXFP1 antag -67
Cc1ccc(C(=O)CC(=O)c2ccccc2C)c(O)c1	none
Cc1nc(-c2ccccc2)sc1CCNC(=O)c1ccco1	none (no result: gsp antag, TSHR antag, gsp ag, RXFP1 antag)
CCCc1nn2c(=O)cc(COC(=O)c3cccc(NC(=O)COc4ccccc4C)c3)nc2s1	none (no result: gsp antag, TSHR antag, gsp ag)
COc1ccc(C(=O)COC(=O)c2n[nH]c3ccccc23)c(OC)c1	none
COc1ccc(-c2nc(NC(=O)c3ccc(OCC(=O)Nc4ccc(F)cc4)c(OC)c3)sc2C)cc1	gsp ag inconclusive, RXFP1 agonist 28µM
CCCOc1ccc(NC(=O)CC2C(=O)N(CC)C(=S)N2CCCN2CCN(Cc3ccccc3)CC2)cc1 (stereo not drawn)	RXFP1 antag -65
CCN(c1cccc(C)c1)S(=O)(=O)c1nnc(NC(=O)C2CCCCC2)s1	none (no result: gsp antag, TSHR antag, gsp ag)
CCOc1ccc(-c2nnc(SCC(=O)c3ccccc3)n2-c2ccccc2)cc1	none (no result: gsp antag, TSHR antag, gsp ag, RXFP1 antag)
Cc1cc(-c2ccc(S(=O)(=O)NCc3ccc(F)cc3)cc2)on1	gsp antag 0.79µM
COc1ccc(NC(=O)Cn2c(=O)n(-c3ccc(C)cc3)c(=O)c3c2cnn3C)cc1	none (no result: gsp antag, TSHR antag, gsp ag, RXFP1 antag)
CC(C)c1ccc2c(c1)C(N1CCNCC1)Cc1ccc(F)cc1S2 (stereo not drawn)	RXFP1 antag -72 (no result: TSHR antag, RXFP1 agonist)
COc1ccc(C(=O)CN2C(=O)N(c3ccc(C(C)=O)cc3)S(=O)(=O)c3ccccc32)cc1	none (no result: gsp antag, TSHR antag, gsp ag, RXFP1 antag)
COc1ccc(CN(C)CC(=O)Nc2cc3oc4ccccc4c3cc2OC)c(OC)c1	gsp antag inconclusive
Cc1ccc(C(C)C)c(OCc2ccc(C(=O)N/N=C/c3ccc(O)cc3O)cc2)c1	none
CCN(CC)CC(=O)OCC(=O)[C@@]1(O)CC[C@H]2[C@@H]3CCC4=CC(=O)CC[C@]4(C)[C@H]3[C@@H](O)C[C@@]21C	none (no result: gsp antag, TSHR antag, gsp ag, RXFP1 agonist)
Cc1ccc2nc(SCC(=O)Nc3ccc(Cl)cc3)nc(=O)n2c1	none
